PubChem BioAssay (Tox21)
Records with an inconclusive call do not appear. Entries that show only a call come without a potency. Active and inactive are the calls of the source. Calls follow the shape of the full dose curve.

Test: Nuclear factor erythroid 2-related factor 2/antioxidant responsive element (Nrf2/ARE) small molecule agonists: luciferase reporter gene qHTS assay in human keratinocytes (AID 1919969); also: nearly all actives have a fitted effect of over 35% in size
Details: KeratinoSens HaCaT ARE-luciferase, luminescence, 24 h; series mostly up to 92.4 µM
From the text: National Center for Advancing Translational Sciences [NCATS]
Division of Preclinical Innovation [DPI]
U.S. Environmental Protection Agency [EPA]
National Institutes of Environmental Health Sciences [NIEHS]
National Toxicology Program [NTP]
U.S. Food and Drug Administration [FDA]
Oxidative stress has been implicated in the pathogenesis of a variety of diseases ranging from cancer to neurodegeneration. The antioxidant response element (ARE) signaling pathway plays an important role in the amelioration of oxidative stress. The KeratinoSens (Givaudan, Switzerland) is an in vitro test method which quantifies luciferase induction as a measure of activation of Keap1-Nrf2-antioxidationt/electrophile response element (ARE) dependant pathway in HaCaT human keratinocytes stably transfected with a selectable plasmid. The KeratinoSens assay is a cell-based assay with a reporter cell line to detect potential skin sensitizers by their ability to induce the Nrf2/ARE-response. The activation of the report gene under culture conditions can be detected by ONE-Glo Luciferase Assay System (Promega, Madison, WI). This cell line has been used to screen the Tox21 10K compound library to identify agonists that induce oxidative stress. The cytotoxicity of the Tox21 compound library against the KS-ARE cell line was tested in parallel by measuring the cell viability using CellTiter- Fluor assay system (Promega, Madison, WI) in the same wells.
HaCaT derived cell line KeratinoSens were dispensed at 1,500 cells/5uL/well in 1536-well white wall/solid bottom plates using a Multidrop Combi (ThermoFisher Scientific, Waltham, MA) dispenser. After the assay plates were incubated at 37 C/5% CO2 for 5 h, 23 nL of compounds dissolved in DMSO, positive controls or DMSO only was transferred to the assay plate by a pintool workstation (Kalypsys, San Diego, CA). The plates were incubated at 37 C/5% CO2 for 23 h, followed by addition of 1uL/well of CellTiter-Fluor reagent into the assay plates using a Flying Reagent Dispenser (Aurora Discovery, San Diego, CA) for cell viability readout that measures cytotoxicity. After 1 h incubation at 37 C/5% CO2 the fluorescence intensity was measured using a ViewLux (PerkinElmer, Shelton, CT) plate reader. Then 4uL/well of One-Glo were added using a Flying Reagent Dispenser. After the plates were incubated at room temperature for 30 min, the luminescence intensity in the assay plates was measured using ViewLux plate reader.

Compound	Potency
Cc1cc(O)cc(C)c1Cl	inactive
COc1ccc(COC(C)=O)cc1	inactive
CC(=O)C(C)O (stereo not given)	inactive
OC1OC[C@@H](O)[C@H](O)[C@H]1O (stereo not given in full)	inactive
Cc1ccccc1OCC1CO1 (stereo not given)	inactive
CN/C(=C\[N+](=O)[O-])NCCSCc1ccc(CN(C)C)o1	inactive
CC(C)C(=O)C(C)C	inactive
CC(C)CNCC(C)C	inactive
CC(C)(C)CC(C)(C)c1ccc(O)c(-n2nc3ccccc3n2)c1	inactive
O=c1[nH]c2ccc(Cl)cc2o1	inactive
CCCCCCCCCCCC[N+](C)(C)CCCS(=O)(=O)[O-]	inactive
CN1CCCC1=O	inactive
CCC1COC(=O)O1 (stereo not given)	inactive
CCCCCCCCS	inactive
ClC/C=C\CCl	inactive
Cc1[nH]cnc1-c1ccc(Cl)cc1	inactive
O=C(O)CNc1ccccc1	inactive
N[C@H](Cc1c[nH]c2ccccc12)C(=O)O	inactive
O=S(=O)(O)CCCN1CCOCC1	inactive
Cc1ccc(S(=O)(=O)O)c(C)c1	inactive

Compound	Potency
Cc1ccc(-c2ccccc2C#N)cc1	inactive
CCN(CC)CCNC(=O)c1ccc(NC(C)=O)cc1	inactive
O=P(O)(OCc1ccccc1)OCc1ccccc1	inactive
C=C(C)C(=O)OCCC[Si](Cl)(Cl)Cl	inactive
CCOC(=O)[C@H](CCc1ccccc1)N[C@@H](C)C(=O)N1Cc2ccccc2C[C@H]1C(=O)O	inactive
COc1ccc(C)cc1	inactive
CCCCCCCOC(=O)c1ccccc1C(=O)OCCCCCCC	inactive
O=C(NCN1CCOCC1)c1cnccn1	inactive
O=CC1CC=CCC1 (stereo not given)	inactive
CCc1cccc(CC)c1NC(=O)C(=O)O	inactive
CC1CCC(C(C)(C)S)C(=O)C1 (stereo not given)	inactive
CCCCCCOC(=O)CC	inactive
O=C(NCC1CCCCN1)c1cc(OCC(F)(F)F)ccc1OCC(F)(F)F (stereo not given)	inactive
COCCOCCOCCOCCOC	inactive
O=C(O)c1ccccc1-n1cc(C(=O)O)c(=O)c2cc(Nc3c(F)cc(F)cc3Cl)c(Cl)cc21	inactive
CO[C@@]1(NC(=O)C(C(=O)O)c2ccc(O)cc2)C(=O)N2C(C(=O)O)=C(CSc3nnnn3C)CO[C@@H]21 (stereo not given in full)	inactive
Cc1c(I)c(=O)n(-c2ccccc2)n1C	inactive
CC12CCC(C1)C(C)(C)C2O (stereo not given)	inactive
CC(=O)NC(Cc1ccccc1)C(=O)O (stereo not given)	inactive
CCCCCCCCCCCC(=O)OCC(C)OC(=O)CCCCC(=O)O (stereo not given)	inactive
